# Inconclusive results are not listed. The source made the active and inactive calls. Rule for the calls: active = hit-call score of the fitted dose curve at least 0.9, where 1 is the maximum; inconclusive = response in the unintended direction; inactive = score below 0.9.
# Biological target: Nucleoli Translocation, AR (gene 367) (UniProt P10275)
# Test: UPITT_HCI_U2OS_AR_TIF2_Nucleoli_Antagonist: University of Pittsburgh U2OS Androgen Receptor-Transcriptional Intermediary Factor 2 (AR-TIF2) Antagonism High Content Imaging Assay for Nucleoli Translocation (AID 2283997)
# Excerpt: UPITT_AR_TIF2_PPIB is a cell-based, high-content imaging assay that uses U2OS, a human osteosarcoma cell line, expressing a human androgen receptor fused to red fluorescent protein and the coactivator TIF2 fused to green fluorescent protein. UPITT_HCI_U2OS_AR_TIF2_Nucleoli_Antagonist is one of four assay components measured from the UPITT_AR_TIF2_PPIB assay. It is designed to make measurements of red fluorescence localized in the nucleolar region of the cell nucleus as detected with high-content fluorescent imaging.Data from the assay component UPITT_HCI_U2OS_AR_TIF2_Nucleoli_Antagonist was analyzed into 1 assay endpoint. This assay endpoint, UPITT_HCI_U2OS_AR_TIF2_Nucleoli_Antagonist, was analyzed in the positive analysis fitting direction relative to DHT as the baseline of activity. Using a type of binding reporter, measures of receptor for loss-of-signal activity can be used to understand the binding at the pathway-level as it relates to the gene AR.
# Daughter plates containing 2 uL of 10 mM compounds in DMSO were prepared and replicated from the 384-well Library of Pharmacologically Active Compounds (LOPAC) master plates using the Bravo outfitted with a 384-well transfer head. Aluminum adhesive plate seals were applied with an Abgene Seal-IT 100 (Rochester, NY) plate sealer, and the plates were stored at -20 C in a Matrical MatriMinistore (Spokane, WA) automated compound storage and retrieval system. For screening, LOPAC daughter plates were withdrawn from -20C storage, thawed to ambient temperature, centrifuged 1-2 min at 50 g, and the plate seals were removed before the transfer of 98 uL of serum-free tissue culture medium (SFM) into wells using the BioTek Microflo liquid handler (BioTek, Winooski, VT) to generate a 200 uM intermediate stock concentration of library compounds (2.0% DMSO). The diluted compounds were mixed by repeated aspiration and dispensation using a 384-well P30 dispensing head on the Evolution P3 (EP3) liquid handling platform (PerkinElmer, Waltham, MA) and then 5 uL of diluted compounds was transferred to the wells of assay plates. In the LOPAC screen, compounds were individually tested at a final concentration of 20 uM (0.2% DMSO). After the diluted compounds had been transferred from the daughter plates to the primary HCS assay plates, aluminum adhesive plate seals were applied and the diluted daughter plates were stored frozen at -20C. To confirm active compounds identified in the primary screen, we withdrew the LOPAC daughter plates containing the 200 uM intermediate concentration of library compounds (2.0% DMSO) from -20C storage, thawed them to ambient temperature, centrifuged them for 1-2 min at 50 g, and removed the plate seals. A work list was generated to direct the Multiprobe Janus liquid handling platform (PerkinElmer) to cherry pick 75 uL from the wells of the diluted daughter plates that were flagged active in the primary screen and to reformat these into a 384-well plate hit confirmation daughter plate. Five microliters of primary HCS active compounds was then transferred into triplicate wells of assay plates using a 384-well P30 dispensing head on the Evolution P3 (EP3) liquid handling platform (PerkinElmer). […] Daughter plates containing 2 uL of the serially diluted compounds in DMSO were prepared and replicated from the 384-well serial dilution master plates using the Bravo outfitted with a 384-well transfer head. Aluminum adhesive plate seals were applied and plates were stored at -20C. […] The ImageXpress Ultra (IXU) platform (Molecular Devices LLC, Sunnyvale, CA) and The ImageXpress Micro (IXM) platform were used for imaging.
# Nucleoli Translocation, AR (gene 367), sequence (P10275 whole entry, looked up): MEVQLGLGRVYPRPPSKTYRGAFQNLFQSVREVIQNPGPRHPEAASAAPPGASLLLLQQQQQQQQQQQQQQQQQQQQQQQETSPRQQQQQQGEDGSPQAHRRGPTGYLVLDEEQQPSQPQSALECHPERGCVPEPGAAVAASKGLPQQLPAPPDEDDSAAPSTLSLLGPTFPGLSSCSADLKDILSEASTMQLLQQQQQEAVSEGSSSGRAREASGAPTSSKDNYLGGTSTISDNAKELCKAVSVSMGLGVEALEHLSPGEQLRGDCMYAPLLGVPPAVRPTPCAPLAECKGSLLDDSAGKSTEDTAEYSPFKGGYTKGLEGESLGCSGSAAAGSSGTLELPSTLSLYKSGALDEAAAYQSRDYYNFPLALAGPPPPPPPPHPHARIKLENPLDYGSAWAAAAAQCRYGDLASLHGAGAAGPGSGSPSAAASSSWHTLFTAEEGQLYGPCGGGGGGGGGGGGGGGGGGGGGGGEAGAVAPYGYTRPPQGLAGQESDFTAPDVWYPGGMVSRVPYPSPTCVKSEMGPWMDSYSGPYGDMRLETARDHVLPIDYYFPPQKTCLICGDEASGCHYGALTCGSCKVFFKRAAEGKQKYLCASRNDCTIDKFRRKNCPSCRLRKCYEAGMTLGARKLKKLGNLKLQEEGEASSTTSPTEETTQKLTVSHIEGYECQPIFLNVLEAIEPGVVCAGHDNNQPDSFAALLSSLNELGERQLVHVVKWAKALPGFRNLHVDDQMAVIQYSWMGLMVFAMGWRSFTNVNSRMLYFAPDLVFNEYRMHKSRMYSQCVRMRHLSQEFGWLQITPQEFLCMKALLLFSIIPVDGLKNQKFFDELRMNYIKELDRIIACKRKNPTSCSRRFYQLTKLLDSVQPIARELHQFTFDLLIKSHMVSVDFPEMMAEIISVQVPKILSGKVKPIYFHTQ
Compound,outcome,AC50
CC(CCO)CC(C)(C)C (centres undefined),inactive,–
CCO[Si](CC)(OCC)OCC,inactive,–
OC[C@H]1O[C@@H](O[C@H]2[C@H](O)[C@@H](O)[C@H](O)O[C@@H]2CO)[C@H](O)[C@@H](O)[C@H]1O,inactive,–
CCCCCCOc1ccc(O)cc1,–,50 µM (active)
FC(F)(F)c1ccc(Cl)c(Cl)c1,inactive,–
c1ccc2c(c1)-c1ccc3ccc4cccc5cc-2c1c3c45,–,15.4 µM (active)
CCC(C)(C)C1CCC(=O)CC1,inactive,–
COc1cc(OC)c2ccc(=O)oc2c1,inactive,–
CCOc1ccc(NC(C)=O)cc1,inactive,–
CC1COC(=O)O1 (centres undefined),inactive,–
COC(=O)c1cccc(C(=O)OC)c1,inactive,–
CCCCCCCCCCOC(=O)c1ccccc1C(=O)OCCCCCCCC,inactive,–
CC(=O)N(C)C,inactive,–
CC(C)(C)c1cccc(O)c1,inactive,–

# Reference: PubChem BioAssay (EPA / NIEHS)
